Data as given in ChEMBL document CHEMBL3433997, “St. Jude Leishmania screening dataset” (2016).

Key:
Type in all cases: functional
[1] = molecular target: Solute carrier family 2, facilitated glucose transporter member 1 (Homo sapiens) (UniProt P11166); assay: ST_JUDE_LEISH: Cytotoxicity at 2uM final concentration against transgenic Leishmania Mexicana promastigotes LmGLUT1 that are glucose transport deficient and complemented with the human glucose transporter GLUT1. Activity is measured by DNA content using SYBR green in vitro
[2] = molecular target: Hexose transporter 1 (Plasmodium falciparum) (UniProt O97467); assay: ST_JUDE_LEISH: Cytotoxicity at 2uM final concentration against transgenic Leishmania Mexicana promastigotes LmPfHT that are glucose transport deficient and complemented with the Plasmodium falciparum hexose transporter. Activity is measured by DNA content using SYBR green in vitro
[3] = molecular target: Glucose transporter (Leishmania mexicana) (UniProt O61059); assay: ST_JUDE_LEISH: Cytotoxicity at 2uM final concentration against transgenic Leishmania Mexicana promastigotes LmGT2 that are glucose transport deficient and complemented with the L. Mexicana glucose transporter 2. Activity is measured by DNA content using SYBR green in vitro

Chain of Solute carrier family 2, facilitated glucose transporter member 1 (Homo sapiens) (P11166 whole entry): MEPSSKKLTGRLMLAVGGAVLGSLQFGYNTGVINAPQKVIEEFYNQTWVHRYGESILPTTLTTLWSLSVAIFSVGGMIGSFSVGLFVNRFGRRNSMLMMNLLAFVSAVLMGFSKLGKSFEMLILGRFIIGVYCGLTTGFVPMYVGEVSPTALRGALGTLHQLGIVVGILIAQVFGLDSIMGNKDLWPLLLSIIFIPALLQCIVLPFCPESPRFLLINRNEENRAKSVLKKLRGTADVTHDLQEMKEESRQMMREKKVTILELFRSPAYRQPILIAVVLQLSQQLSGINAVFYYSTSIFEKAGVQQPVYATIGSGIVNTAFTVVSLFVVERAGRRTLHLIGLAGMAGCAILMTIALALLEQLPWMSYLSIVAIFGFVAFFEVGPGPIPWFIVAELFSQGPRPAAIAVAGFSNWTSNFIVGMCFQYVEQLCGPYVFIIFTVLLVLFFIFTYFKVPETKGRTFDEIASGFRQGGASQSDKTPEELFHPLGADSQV

## O=C(C=Cc1cccc(F)c1)NC1CCC(CCN2CCc3ccc(-c4cnccn4)cc3CC2)CC1 (centres undefined)
[1]
  inhibition: 14.4%
[2]
  inhibition: 14.2%
[3]
  inhibition: 13.1%

## CC(C)CCN1CCCN(Cc2ccc(C(=O)Nc3ccc(C(C)(C)C)cc3)cc2)CC1
[1]
  inhibition: 2.66%
[2]
  inhibition: 1.37%
[3]
  inhibition: 1.41%

## CC(=O)CCc1ccc(OCCN(Cc2ccccc2C(F)(F)F)c2ccc(C#N)c(C(F)(F)F)c2)cc1
[1]
  inhibition: 3.66%
[2]
  inhibition: 4.24%
[3]
  inhibition: 2.73%

## O=C(N[C@H]1CCN(CCc2ccc(O[C@H]3CCNC3)c(F)c2)C1)c1ccc(Cl)c(Cl)c1
[1]
  inhibition: 8.17%
[2]
  inhibition: 9.6%
[3]
  inhibition: 9.34%

## O=C(c1ccco1)N1CCN(c2ccc([N+](=O)[O-])c(NC3CC3)c2)CC1
[1]
  inhibition: 0.6%
[2]
  inhibition: 0.13%
[3]
  inhibition: -1.35%

## Cc1ccc(Nc2nc(C)cc(NC3CCN(C)CC3)n2)cc1
[1]
  inhibition: 1.14%
[2]
  inhibition: 3.12%
[3]
  inhibition: 5.43%

## Cc1nc2ccc3ccc(CNc4ccc5c(c4)CN([C@@H](CCC(=O)O)C(=O)O)C5=O)cc3c2c(=O)[nH]1
[1]
  inhibition: 1.71%
[2]
  inhibition: -0.99%
[3]
  inhibition: -1.52%

## N#Cc1cc(C(=O)c2cc(Cl)ccc2O)cn(-c2cccc(C(F)(F)F)c2)c1=O
[1]
  inhibition: 8.27%
[2]
  inhibition: 7.71%
[3]
  inhibition: 5.33%

## Cc1ccc2[nH]c(-c3cc(-c4ccc(OCc5ccccc5)cc4)cnc3N)nc2c1
[1]
  inhibition: 1.75%
[2]
  inhibition: 2.05%
[3]
  inhibition: -0.31%

## CCN(CC)CCN(Cc1ccc(-c2ccc(C(F)(F)F)cc2)cc1)C(=O)c1ccc(-c2ccc(C#N)cc2)cc1
[1]
  inhibition: 2.48%
[2]
  inhibition: 0.49%
[3]
  inhibition: 2.37%

## O=C(NCCCCCN1CCC(c2c[nH]c3ccccc23)CC1)c1ccc(-c2ccccc2)nc1
[1]
  inhibition: 2.41%
[2]
  inhibition: 2.42%
[3]
  inhibition: 2.97%

## Fc1cccc(CNc2ncc(-c3ccsc3)c(-c3nccs3)n2)c1
[1]
  inhibition: 1.64%
[2]
  inhibition: 1.96%
[3]
  inhibition: 2%

## CCCc1ccc(NC(=O)c2ccc(CN3CCCN(Cc4cccc(O)c4)CC3)cc2)cc1
[1]
  inhibition: 3.2%
[2]
  inhibition: 2.61%
[3]
  inhibition: 3.95%

## O=C(/C=C/c1ccc(Cl)c(Cl)c1)NCCCCCN1CCC(NC(=O)Nc2ccc3c(c2)OCO3)CC1
[1]
  inhibition: 0.33%
[2]
  inhibition: 2.53%
[3]
  inhibition: 4.27%

## N=C(N)Nc1nc(-c2cccc(NC(=O)Cc3ccccc3)c2)cs1
[1]
  inhibition: 2.29%
[2]
  inhibition: 4.02%
[3]
  inhibition: 3.44%

## CC1CCN(c2nc(C(=O)NCCc3ccc(Cl)c(Cl)c3)c(C(C)C)s2)CC1
[1]
  inhibition: 0.93%
[2]
  inhibition: 0.99%
[3]
  inhibition: 2.67%

## OC1CCCN(Cc2cccc(-c3ccc(-c4nc5cc(C(F)(F)F)ccc5[nH]4)cc3)c2)C1 (centres undefined)
[1]
  inhibition: 2.67%
[2]
  inhibition: 2.8%
[3]
  inhibition: 3.54%

## COc1ccc(CN(C)Cc2cc(C(C)C)c(C)cc2O)cc1F
[1]
  inhibition: 2.07%
[2]
  inhibition: 1.85%
[3]
  inhibition: -2.13%

## O=C(CSc1nc(-c2ccccc2Cl)ns1)Nc1cccc(F)c1
[1]
  inhibition: -0.07%
[2]
  inhibition: -0.93%
[3]
  inhibition: 5.3%

## CCC(CC(C)C(=O)O)=C(c1ccccc1)c1ccccc1 (centres undefined)
[1]
  inhibition: -0.78%
[2]
  inhibition: -0.86%
[3]
  inhibition: 0.2%

## CCc1ccc(C2CCN(CCCCNC(=O)c3ccc(NC(=O)c4ccc(Cl)cc4)cc3)CC2)cc1
[1]
  inhibition: -0.05%
[2]
  inhibition: 0.38%
[3]
  inhibition: 0.05%

## O=C(/C=C/c1ccc(Cl)c(Cl)c1)NCCCCCN1CCCN(C(=O)Nc2ccc(C(F)(F)F)cc2)CC1
[1]
  inhibition: 2.96%
[2]
  inhibition: 2.53%
[3]
  inhibition: 5.5%

## CCOc1cc2ncnc(Nc3ccc(OCc4c(Cl)cccc4Cl)c(OC)c3)c2cc1OCC
[1]
  inhibition: 4.01%
[2]
  inhibition: 4.16%
[3]
  inhibition: 3.54%

## CN(Cc1cc(C(F)(F)F)cc(C(F)(F)F)c1)C(=O)C(Cc1ccc(F)cc1)C1CCCNC1 (centres undefined)
[1]
  inhibition: 6.71%
[2]
  inhibition: 4.23%
[3]
  inhibition: 6.9%

## Cc1ccc2[nH]ncc2c1N(CC1CCCCC1)c1ccnc(Nc2ccc(OCC(O)CN3CC=CCC3)cc2)n1 (centres undefined)
[1]
  inhibition: 2.37%
[2]
  inhibition: 3.33%
[3]
  inhibition: -0.59%

## Brc1ccc(Nc2nc(NCc3ccccc3)c3ccccc3n2)cc1
[1]
  inhibition: 22.6%
[2]
  inhibition: 16.5%
[3]
  inhibition: 6.03%

## O=C(Nc1ccc(-c2nc3ccc(NC(=O)c4ccc(Br)cc4)cc3[nH]2)cc1)c1ccc(Br)cc1
[1]
  inhibition: -0.81%
[2]
  inhibition: -0.68%
[3]
  inhibition: -2.77%

## C=CCn1c(SCc2c(C)noc2C)nc2scc(-c3cccs3)c2c1=O
[1]
  inhibition: 0.98%
[2]
  inhibition: 0.21%
[3]
  inhibition: -5.13%

## CN(C)CCCNCc1ccc(-c2ccc(CNCCOc3ccccc3)cc2)cc1
[1]
  inhibition: 2.4%
[2]
  inhibition: 4.11%
[3]
  inhibition: 2.46%

## CCC(C)NC(=O)CN1CN(c2ccccc2)C2(CCN(C(=O)c3ccc(-c4ccccc4)cc3)CC2)C1=O (centres undefined)
[1]
  inhibition: 8.23%
[2]
  inhibition: 11.5%
[3]
  inhibition: 7.73%

## Nc1nccc2ccc(-c3cccc4ncccc34)cc12
[1]
  inhibition: 1.74%
[2]
  inhibition: 0.04%
[3]
  inhibition: 1.15%

## O=[N+]([O-])c1cccc(CNCC2CCN(Cc3ccc4ccccc4c3)CC2)c1
[1]
  inhibition: 16.5%
[2]
  inhibition: 3.55%
[3]
  inhibition: 2.23%

## COc1ccc(Nc2ncc3c(-c4cccc(NC(=O)Cc5ccc(F)cc5)c4)c[nH]c3n2)cc1OC
[1]
  inhibition: 2.27%
[2]
  inhibition: 2.59%
[3]
  inhibition: 2.37%
